Where “and” joins values, the source holds several entries; their conditions need not be identical. Equal entries are not always repeated. About 2,000 (36%) of roughly 5,500 compounds were called active. Not shown: some 18% with an inconclusive outcome. Cut-off read from the data, not from the text of the source: active = normalized growth mostly below about 0.91 (no sharp cut-off); inconclusive = no clear call, values can overlap the other calls; inactive = mostly above about 0.92. Some of the results follow.
Experiment: chemical genetic growth profiling, strain panel (AID 1159580);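 note: tested at 20 µM; growth read once vehicle control cultures reached saturation at 30 °C; 1 = growth at the plate median or of vehicle wells; lower values mean less growth of the strain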
Conditions: S. cerevisiae deletion strains, growth OD

Measured: normalized growth

CC(CCC(=O)O)[C@H]1CCC2C3CC[C@@H]4C[C@H](O)CC[C@]4(C)C3CC[C@@]21C (some centres not stated)
0.762 (active) and 0.955 (inactive): locus YHR030C, strain SLT2, stronger effect = lower value
0.522 (active) and 0.953 (inactive): locus YJL095W, strain BCK1, stronger effect = lower value
inactive: locus YAL021C, strain ccr4, stronger effect = lower value 0.982 | locus YAL026C, strain drs2, stronger effect = lower value 0.946 | locus YAL030W, strain snc1, stronger effect = lower value 0.989 | locus YBL061C, strain skt5, stronger effect = lower value 1.03 | locus YBR021W, strain FUR4, stronger effect = lower value 0.932 | locus YBR023C, strain chs3, stronger effect = lower value 0.924 | locus YBR171W, strain sec66, stronger effect = lower value 1.01 | locus YBR229C, strain ROT2, stronger effect = lower value 1.04 | locus YBR231C, strain swc5, stronger effect = lower value 0.939 | locus YBR279W, strain paf1, stronger effect = lower value 1.01 | locus YCL011C, strain gbp2, stronger effect = lower value 0.974 | locus YCL029C, strain bik1, stronger effect = lower value 0.993 | locus YCL061C, strain MRC1, stronger effect = lower value 0.931 | locus YCL069W, strain vba3, stronger effect = lower value 1 | locus YCR088W, strain abp1, stronger effect = lower value 0.993 | locus YDL005C, strain med2, stronger effect = lower value 1.01 | locus YDL040C, strain nat1, stronger effect = lower value 1.03 | locus YDL185W, strain tfp1, stronger effect = lower value 1.04 | locus YDR001C, strain nth1, stronger effect = lower value 1.02 | locus YDR069C, strain doa4, stronger effect = lower value 0.947 | locus YDR101C, strain arx1, stronger effect = lower value 0.977 | locus YDR159W, strain sac3, stronger effect = lower value 0.925 | locus YDR195W, strain ref2 1.07 | locus YDR297W, strain sur2, stronger effect = lower value 1 | locus YDR318W, strain mcm21, stronger effect = lower value 0.951 | locus YDR334W, strain swr1, stronger effect = lower value 0.989 | locus YDR335W, strain msn5, stronger effect = lower value 0.926 | locus YDR388W, stronger effect = lower value 1.01 | locus YEL003W, strain gim4, stronger effect = lower value 0.94 | locus YEL037C, strain rad23, stronger effect = lower value 0.994 | locus YEL061C, strain CIN8 (second series), stronger effect = lower value 1.01 | locus YER016W, strain bim1, stronger effect = lower value 1 | locus YER110C, stronger effect = lower value 1.07 | locus YER111C, strain swi4, stronger effect = lower value 1.01 | locus YER155C, strain BEM2 (second series), stronger effect = lower value 1.04 | locus YER167W, strain BCK2, stronger effect = lower value 0.906 | locus YFR010W, strain ubp6, stronger effect = lower value 0.982 | locus YGL078C, strain dbp3, stronger effect = lower value 0.926 | locus YGL167C, strain pmr1, stronger effect = lower value 0.988 | locus YGL227W, strain vid30, stronger effect = lower value 1 | locus YGL240W, strain doc1, stronger effect = lower value 0.89 | locus YGL253W, strain hxk2, stronger effect = lower value 0.989 | locus YGR252W, strain gcn5, stronger effect = lower value 0.792 | locus YHR013C, strain ard1, stronger effect = lower value 1.01 | locus YHR027C, strain rpn1, stronger effect = lower value 0.94 | locus YHR079C, strain IRE1 (second series), stronger effect = lower value 1.06 | locus YHR079C, strain IRE1, stronger effect = lower value 0.955 | locus YHR200W, strain rpn10, stronger effect = lower value 1.02 | locus YIL073C, strain SPO22, stronger effect = lower value 0.937 | locus YIL125W, strain kgd1, stronger effect = lower value 1.04 | locus YIR030C, strain dcg1, stronger effect = lower value 1.04 | locus YJL092W, strain hpr5, stronger effect = lower value 0.966 | locus YJL115W, strain asf1, stronger effect = lower value 1.01 | locus YJL129C, strain trk1, stronger effect = lower value 0.914 | locus YJL134W, strain LCB3, stronger effect = lower value 1.04 | locus YJL154C, strain vps35, stronger effect = lower value 0.997 | locus YJL164C, strain tpk1, stronger effect = lower value 0.92
active: locus YAL013W, strain DEP1, stronger effect = lower value 0.831 | locus YBR009C, strain hhf1, stronger effect = lower value 0.888 | locus YCL016C, strain dcc1, stronger effect = lower value 0.909 | locus YDL035C, strain GPR1, stronger effect = lower value 0.528 | locus YDL074C, strain BRE1, stronger effect = lower value 0.698 | locus YDL101C, strain DUN1, stronger effect = lower value 0.713 | locus YDL192W, strain arf1, stronger effect = lower value 0.856 | locus YDR137W, strain rgp1, stronger effect = lower value 0.452 | locus YDR162C, strain NBP2, stronger effect = lower value 0.208 | locus YDR392W, strain spt3, stronger effect = lower value 0.735 | locus YDR502C, strain sam2, stronger effect = lower value 0.878 | locus YEL061C, strain CIN8, stronger effect = lower value 0.912 | locus YER015W, strain faa2, stronger effect = lower value 0.907 | locus YER155C, strain BEM2, stronger effect = lower value 0.852 | locus YGL086W, strain mad1, stronger effect = lower value 0.923 | locus YGL173C, strain kem1, stronger effect = lower value 0.701 | locus YGL248W, strain PDE1, stronger effect = lower value 0.827 | locus YGR078C, strain PAC10, stronger effect = lower value 0.757 | locus YGR135W, strain pre9, stronger effect = lower value 0.84 | locus YGR229C, strain SMI1, stronger effect = lower value 0.356 | locus YHR094C, strain hxt1, stronger effect = lower value 1.08 [resistant] | locus YHR129C, strain ARP1, stronger effect = lower value 0.791 | locus YHR142W, strain chs7, stronger effect = lower value 0.873 | locus YIL066C, strain RNR3, stronger effect = lower value 0.79 | locus YJL095W, strain BCK1 (second series), stronger effect = lower value 0.893 | locus YJL166W, strain qcr8, stronger effect = lower value 0.83 | locus YJL168C, strain set2, stronger effect = lower value 1.14 [resistant] | locus YJL187C, strain SWE1 (second series), stronger effect = lower value 0.791
